# Laboratory results published in PubChem BioAssay AID1347383 (Zoeller Lab, School of Medicine, Boston University, 2020).
# Active and inactive are the calls of the source.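 Rule for the calls: active = cell survival after UV exposure 2 SD above solvent-only control wells at 10 µM, confirmed on one or two repeats; inactive = the rest.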
# Test: protection of CHO cells from pyrene-fatty acid UV killing, primary screen, phospholipid biosynthesis inhibitor project, ZR-82 cells, Analyticon library, screen 2 (AID 1347383);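 note: survival reflects blocked phospholipid synthesis cutting uptake of the phototoxic fatty acid; compound and fatty acid exposure 3 h then viability read next day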
# Settings: ZR-82 CHO cells, CellTiter Blue, at 10 µM, peroxisome-deficient CHO-K1 variant, with DGAT-1, DGAT-2 and ACAT inhibitors
row,SMILES,outcome
1,CC[C@H](CC[C@@H](C)[C@H]1CC[C@H]2[C@@H]3CC=C4C[C@@H](O)CC[C@]4(C)[C@H]3CC[C@]12C)C(C)C,inactive
2,C=C(CO)C(=O)O[C@H]1CC(=C)[C@@H]2CC(=O)[C@H](C)[C@@H]2[C@H]2OC(=O)C(=C)[C@@H]21,inactive
3,CC1(C)CCCC2(C)C(CO)C3CCC2C31 (stereo not given),inactive
4,Cc1c(O)cc(C(C)C)c(O)c1-c1c(C)c(O)cc(C(C)C)c1O,inactive
5,CN(/C=C\c1ccccc1)C(=O)/C=C/c1ccccc1,inactive
6,C/C1=C\CCC2=C[C@@H](OC2=O)c2c(C)coc2C1,inactive
7,CO[C@@H]1[C@H](O)CC[C@]2(CO2)[C@H]1[C@@]1(C)O[C@@H]1CC=C(C)C,inactive
8,O=C1c2cccc(O)c2C(=O)c2c(O)cccc21,inactive
9,CCC/C=C\C/C=C\CCCC/C=C\Cc1cc(O)cc(O)c1,inactive
10,CC(=O)N[C@@H](C(=O)O[C@H]1CCC(C)(C)[C@@H]2CCC3=C(COC3=O)[C@@]12C)C(C)C,inactive
11,COC1C(=O)CCC2(CO2)C1(O)C1(C)OC1CC=C(C)C (stereo not given),inactive
12,Cc1c(O)c2c(oc1=O)C(C)(O)C(C)OC2 (stereo not given),inactive
13,CCCCCCC1OC23OC1CCC2CCC(O)C3O (stereo not given),inactive
14,C[C@]12CC[C@@H]3c4ccc(O)cc4CC[C@H]3[C@@H]1CCC2=O,inactive
15,COc1c2cccc(C)c2c(C=O)c2c(COC(C)=O)coc12,inactive
16,COC(=O)c1ccccc1O[C@@H]1O[C@H](CO)[C@@H](O)[C@H](O)[C@H]1O[C@@H]1O[C@@H](C)[C@H](O)[C@@H](O)[C@H]1O,inactive
17,COc1c(C)c2c(c(O)c1C/C=C(\C)CCCC(C)C(=O)O)C(=O)OC2 (stereo not given),inactive
18,Cc1cc2c(CO)cc(O)cc2o1,inactive
19,O=C(O)C1(O)C[C@@H](O)C(O)[C@H](O)C1 (stereo not given in full),inactive
20,COC(=O)/C=C(\C)CCC1(C)C(C)CCC2(C)C(C)=CC(=O)CC21 (stereo not given),inactive

row,SMILES,outcome
1,COc1ccc(/C=C/C(=O)O)cc1O,inactive
2,OCCc1ccc(O)cc1,inactive
3,COc1cc(O)c2c(=O)c3cc(O)c(O)cc3oc2c1,inactive
4,O=C(O)CCC(=O)Cc1ccccc1,inactive
5,C=C1C2=C(C(=O)N1OC)[C@H](O)[C@](C)(O)[C@H](CCCCC)O2,inactive
6,C=C(Oc1cccc(C(=O)O)c1)C(=O)O,inactive
7,COc1cc2c(cc1O)C(=O)CC1C(C)(C)C(=O)CCC21C (stereo not given),inactive
8,CC(C)=CCCC1(C)C=Cc2c(c(C)cc3c2[nH]c2ccccc23)O1 (stereo not given),inactive
9,COc1cc(O)c2c(=O)c(-c3ccc(O)cc3O[C@@H]3O[C@H](CO)[C@@H](O)[C@H](O)[C@H]3O)coc2c1,inactive
10,CO[C@H]1c2cc(C(C)C)c(O)c(O)c2[C@@]23CCCC(C)(C)C2[C@@H]1OC3=O (stereo not given in full),inactive
11,C=C[C@@]1(C)CC[C@@H]([C@H](C)C(=O)CC=C(C)C)O1,inactive
12,CC(=O)O[C@H]1CC2C(COC(=O)CC(C)C)=CO[C@@H](OC(=O)CC(C)C)C2[C@@]12CO2 (stereo not given in full),inactive
13,CCC(=O)C1OC(O)(CCC2=CCOC2=O)C2(C)CCCC(C)(C)C12 (stereo not given),inactive
14,COc1c(O)ccc2c1C(=O)c1ccccc1C2=O,inactive
15,C/C(=C\C(=O)C(C)C1CCC2C3=C(CCC21C)C1(C)CCC(O)C(C)(C)C1(O)CC3)C(C)(C)O (stereo not given),inactive
16,COc1c(O)cc([C@@H]2Oc3cc(O)cc(O)c3C[C@@H]2O)cc1O,inactive
17,COc1cc2c(c(OC)c1OC)-c1ccc(OC)c(=O)cc1[C@@H](NC(C)=O)CC2,inactive
18,COC1C(OC(=O)/C=C/C=C/C=C/C=C/C(=O)O)CCC2(CO2)C1C1(C)OC1CC=C(C)C (stereo not given),inactive
19,C[C@@H]1O[C@@H](Oc2c(-c3ccc(O)cc3)oc3cc(O)cc(O)c3c2=O)[C@H](O)[C@H](O)[C@H]1O,inactive
20,O=C(NC(CO)Cc1ccccc1)c1ccccc1 (stereo not given),inactive
